HCV inh: HCV inhibition. Huh7.5.1 HCVcc-Cre infection, luciferase reporter, 44 h. Potency, µM (highest dose often 41.8 µM), without a hit: at the top dose activity change, negative = inhibition, usual class: inhibitors. actives 3.4% (n = 340,000); active = well fitted inhibition curve with a large enough effect; inconclusive = small, poorly fitted or top-dose-only effect, or another doubt; inactive = no such curve, though single readings can be large or run the other way; note: potency is the fitted concentration of half-maximal effect
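A cell-based infection assay in which seeded cells (1,000 per well) receive test compound after 4 h, are inoculated with HCVcc-Cre at approximately 0.5 moi, and are incubated 44 h before luminescence detection.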
HCMV antiviral: blocks human cytomegalovirus replication | AID 1259415 | HFF cells, HCMV-luciferase reporter, 72 h; stronger effect = lower value | activity change, negative = inhibition, % at 57.5 µM | actives 4.5% (n = 410,000); in the data active = activity change below about -60%; inconclusive = no clear call, values can overlap the other calls; inactive = above about -39%
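Two compound doses tested in HFFs infected with HCMV-luciferase, MOI 1 PFU/cell, 72 h at 37C. Lysate luminescence read with OneGlo; data normalized against buffer-only and 10uM Salinomycin inhibitor controls.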
Vaccinia mCherry: vaccinia inhibition (mCherry reporter); actives 0.63% (n = 310,000); Potency, µM (top dose mostly 36.5 µM), without a hit: at the top dose activity change, negative = inhibition, most hits filed as inhibitors; AID 720579; Vaccinia virus mCherry reporter infection, fluorescence; calls by dose curve; tested in A549 cells; note: potency is the fitted concentration of half-maximal effect; nearly all actives have a fitted effect of over 35% in size
FMDV inh: blocks foot and mouth disease virus; FMDV antiviral cell-based qHTS; Potency, µM (highest dose often 57.9 µM), without a hit: at the top dose activity change, negative = inhibition, most hits filed as inhibitors; actives 1.2% (n = 410,000); calls by dose curve; tested in HEK293T cells; note: read-out not given here; potency is the fitted concentration of half-maximal effect; nearly all actives have a fitted effect of over 45% in size
VACV Venus inh: inhibitors of vaccinia virus (Venus reporter) | Vaccinia virus Venus reporter expression, fluorescence | Potency, µM (doses to about 36.5 µM), without a hit: top-dose activity change, negative = inhibition, usual class: inhibitors | actives 0.46% (n = 330,000); calls by dose curve; tested in A549 cells; note: potency is the fitted concentration of half-maximal effect; nearly all actives have a fitted effect of over 30% in size
* marks the source's active call; other numbers are inactive results; i = inactive; ? = inconclusive; . = no result given; ! = not confirmed by another sample; [ ] = remark or other dose. This is a sample that favours compounds with a hit; in the whole collection about 7.3% have one here. % is set by controls: 0 for no effect and ±100 for the full control effect.

SMILES	HCV inh	HCMV antiviral	Vaccinia mCherry	FMDV inh	VACV Venus inh
CCCC(=O)NC(c1ccccc1Cl)c1c(O)ccc2ccccc12 (stereo unspecified)	-22%	-16	?	?	-30%
Cc1nn(Cc2ccccc2)c(Cl)c1C(=O)NC1CCCc2ccccc21 (stereo unspecified)	35µM*	11	.	?	.
CNC(=S)Nc1cc2oc3ccccc3c2cc1OC	11µM*	-12	?	24%	-28%
O=[N+]([O-])c1nn(-c2ccc3c(c2)OCCO3)n(O)c1=NC1CCCC1	2.8µM*	7	-10%	21%	4%
COc1ccc(CNC(=O)c2ccccc2[N+](=O)[O-])cc1	13%	-108*	.	7%	.
CCOc1cc(C=O)cc(N=Nc2cccc([N+](=O)[O-])c2)c1O	15%	34	-8%	-13%	-5%
COc1cc(/C=c2\sc3n(c2=O)CCCN=3)ccc1O	-5%	42	-21%	46%	?
COc1ccc(Br)c2c1-c1nc(NC(=O)c3ccccc3SC)sc1C2	.	-63*	-14%	-23%	-6%
C=C1NN(C(C)C(=O)O)C(=O)N1c1ccc(OCc2ccccc2)cc1 (stereo unspecified)	.	.	-18%	.	-8%
CCC1CN(C(=O)NCc2ccc(C)cc2)c2cc(C)ccc2O1 (stereo unspecified)	-23%	-75*!	-8%	-19%	-9%
CCc1ccccc1NC(=O)CCc1c(C)nn(-c2ccc(N3CCOCC3)nn2)c1C	4%	-62*!	-9%	-19%	-4%
CCOc1ccccc1C(=O)Oc1c(S(=O)(=O)c2ccc(C)cc2)c(C)nn1-c1ccccc1	.	18	?	-22%	?
CC(=O)CCN1CCSCCS1(=O)=O	.	4	.	.	.
Cc1cccc(NC(c2ccccc2F)c2ccc3ccc(C)nc3c2O)n1 (stereo unspecified)	.	-18	?	-18%	-25%
CCc1ccc(N2C(=O)CN(Cc3cc(OC)c(OC)c(OC)c3)C2=S)cc1	?	-3	-30%	-27%	-13%
NC(=O)C1(N2CCCCC2)CCN(C2CC(=O)N(Cc3cccs3)C2=O)CC1 (stereo unspecified)	4%	-23	i	3%	-18%
Cc1ccc(C(O)c2ncc(-c3ccccc3Cl)[nH]2)cc1 (stereo unspecified)	.	38	-4%	69%	5%
O=C(O)c1cccc(Nc2ccc3nonc3c2[N+](=O)[O-])c1	13%	-3	.	-11%	.
CCCCC(CC)CN=C(N)NC(N)=NCCCCCCN=C(N)NC(N)=NCC(CC)CCCC (stereo unspecified)	?	.	?	?	10µM*
CCOc1ccc(N)c(SSc2cc(OCC)ccc2N)c1	-27%	-98*	-8%	11%	-16%
C=C1C=C(C(F)F)n2ncc(C(=O)NCc3ccc(Cl)cc3)c2N1	.	.	-9%	.	-20%
COc1ccc(Nc2cc(C(=O)NCCCN(C)Cc3ccccc3)c3ccccc3n2)cc1	.	-93*	?	-13%	-23%
CSCCC(c1nnnn1C1CCCCC1)N1CCC(n2c(=O)[nH]c3ccccc32)CC1 (stereo unspecified)	.	-93*	-5%	?	-7%
O=C1c2ccccc2NC(c2ccc(-c3ccc(Br)cc3)o2)N1O (stereo unspecified)	?	-72*	.	-16%	.
COC(=O)C(CC(=O)c1ccc(Br)cc1)n1nc(C)cc1C (stereo unspecified)	8%	15	i	-9%	-3%
COc1cc2c(cc1OC)C(C1c3cc4c(cc3CCN1C)OCO4)OC2=O (stereo unspecified)	9%	1	.	-2%	.
COc1ccc(C2NCc3ccc4c(c3-n3cccc32)OCO4)cc1O (stereo unspecified)	0.56µM*	.	.	-13%	?
Cc1nn(-c2ccccc2)c(N2CCCC2)c1/C=N/NC(=S)Nc1ccccc1F	?	-61*	i	13%	-10%
CC1(C)C(=O)C=CC(=O)C(C)(C)C(=O)C=CC(=O)C(C)(C)C2=CC=C(O2)C(C)(C)C(=O)C=CC1=O	?	-22	-10%	7.9µM*	-2%

Source: PubChem
